This is part of a sample that, as a whole, favours compounds with a hit. Of some 83,000 tested, about 20% had one in any assay.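 The test compound was applied at a single concentration to cells in 96-well plates for 48 hours, and percent growth was recorded.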 Values without a mark were called inactive. The source made the active and inactive calls. The calls were made as follows: active = growth percent below 10; inactive = the rest.
Legend:
Experiment in all cases: NCI-60 one-dose screen, 48 h (100 = growth as untreated, 0 = no growth, -100 = all killed)
Conditions in all cases: 10 µM unless noted
NCI-H23 lung = tested on: NCI-H23 lung
NCI-H226 lung = tested on: NCI-H226 lung
NCI-H322M lung = tested on: NCI-H322M lung
HOP-62 NSCLC = tested on: HOP-62 NSCLC
HOP-92 NSCLC = tested on: HOP-92 NSCLC
NCI-H522 lung = tested on: NCI-H522 lung
A549/ATCC NSCLC = tested on: A549/ATCC NSCLC
786-0 renal = tested on: 786-0 renal
COLO 205 colon = tested on: COLO 205 colon
NCI-H460 lung = tested on: NCI-H460 lung

SMILES | growth (NCI-H23 lung) | growth (NCI-H226 lung) | growth (NCI-H322M lung) | growth (HOP-62 NSCLC) | growth (HOP-92 NSCLC) | growth (NCI-H522 lung) | growth (A549/ATCC NSCLC) | growth (786-0 renal) | growth (COLO 205 colon) | growth (NCI-H460 lung) [%]
COc1cc(N=Nc2cc(S(=O)(=O)O)cc3cc(S(=O)(=O)O)cc(O)c23)c(C)cc1N=Nc1c(S(=O)(=O)O)cc2cc(Nc3ccccc3)ccc2c1O | 99.8% | 114% | 93.7% | 102% | 103% | 80.1% | 101% | 102% | 129% | 
COc1ccc(C2C(c3ccccc3)C(=O)N2c2cc(OC)c(OC)c(OC)c2)cc1I (stereo not drawn) | 24.6% | 60.6% | 42.9% | 24.7% | 42.5% | -9.3% (active) | 16.9% | 17.4% | -64.3% (active) | 
COc1cccc(NC(=O)Nc2ccc(Oc3ncnc4[nH]c(C)c(C)c34)cc2)c1 | 70.7% | 105% | 105% | 97.5% | 110% | 57.8% | 79.7% | 109% | 102% | 61.3
O=C1CCC23OC(c4ccccc4N12)C(O)C(O)C3O (stereo not drawn) | 102% | 107% | 98.6% | 104% | 113% | 81% | 94.5% | 98.8% | 124% | 112
CCOCc1cc(C(C)(C)C)ccc1O | 103% | 97.4% | 106% | 95.2% | 92.3% | 77.9% | 90.4% | 97.6% | 114% | 
C=C(C)[C@@H]1CC[C@]2(C(=O)NCCCO)CC[C@]3(C)[C@H](CC[C@@H]4[C@@]5(C)CCCNC(C)(C)[C@@H]5CC[C@]43C)[C@@H]12 | 77.3% | 79.8% | 78.6% | 89.9% | 58.1% | 88% | 73.1% | 85.6% | -62.6% (active) | 
CCOC(=O)c1c(C)nc2c(c1N)/C(=C/c1cccs1)C(=O)N2Cc1ccccc1 | 74.5% | 77.5% | 91.9% | 68.8% | 60.4% | 58.3% | 77.9% | 52.1% | 61.3% | 67.1
CCOC(=O)C1CCN(S(=O)(=O)/N=C2/NC(=O)NC2=C(Cl)Cl)CC1 | 16.7% | 118% | 31.1% | 20.2% | -73.9% (active) | -69.4% (active) | 21% | 3.63% (active) | -69.6% (active) | 
c1cc(CNC23CC4CC(CC(C4)C2)C3)cc(C[N+](Cc2cccc(CNC34CC5CC(CC(C5)C3)C4)c2)(Cc2cccc(CNC34CC5CC(CC(C5)C3)C4)c2)Cc2cccc(CNC34CC5CC(CC(C5)C3)C4)c2)c1 (stereo not drawn) | 42.1% [42 µM] | 33.5% [42 µM] | 37.1% [42 µM] | 33.1% [42 µM] | 32.8% [42 µM] | -56.4% [42 µM] (active) | 16.2% [42 µM] | 18.3% [42 µM] | -40.9% [42 µM] (active) | 
C=C(C)[C@@H]1CC[C@]2(C(=O)N3CCN(C)CC3)CC[C@]3(C)[C@H](CC[C@@H]4[C@@]5(C)C/C(=C/c6ccco6)C(=O)C(C)(C)[C@@H]5CC[C@]43C)[C@@H]12 | 79.9% | 86.4% | 79.9% | 73.6% | 55.7% | 74% | 60.6% | 71.2% | 74.6% | 
Cc1ccc2nc3nc4ccc[nH]c4cc3c2c1 | 65.1% | 78.4% | 72.5% | 76.4% | 121% | 90.1% | 97.6% | 108% | 82.1% | 
O=C(/C(=C/c1ccc([N+](=O)[O-])cc1)SCc1ccc(F)cc1)c1ccc(Cl)cc1 | 58.9% | 64.6% | 98.1% | 76.8% | 69.6% | -41.4% (active) | 86.8% | 82.5% | 64% | 
CN(C)CCCn1c2c(c3cc(-c4ccco4)ccc3c1=O)C(=O)c1ccccc1-2 | 71.8% | 77.2% | 81.3% | 59.2% | 71.6% | 59.9% | 67.7% | 69.2% | 52.9% | 
N#CC(C#N)=C1NC(c2ccccc2)=C(c2ccccc2)C(c2ccccc2Cl)=C1C#N | 93.5% | 108% | 107% | 109% | 109% | 85.5% | 84% | 97.6% | 123% | 
Cc1cc(O)cc(O)c1N=NC1=NCCS1 | 98% | 117% | 97.8% | 95.7% | 109% | 90.3% | 101% | 96.6% | 100% | 
